# This is one part of a sample in which hits are shown more often than they occur.
# miR122 inh: miR-122 suppressors via Renilla sensor increase, primary screen, cell-based, Huh7 psiCHECK-miR122, Renilla luciferase, single point | 48 h | activation, % at 12.5 µM | 340,000 compounds, 0.14% hits;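 active means mean activation of 30% or more, with every replicate also reaching 30%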;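 further: 0% = median of neutral control wells and 100% = median of positive control wells; higher luciferase signal means stronger suppression of miR-122 activity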
# Starred values were filed as active, the others as inactive.
SMILES,miR122 inh
C/C=C/c1ccc2c(c1)O[C@H](CN(C)C(=O)c1cccnc1)[C@@H](C)CN([C@H](C)CO)S2(=O)=O,-4.9
CO[C@H]1CN(C)C(=O)c2ccc(NC(=O)Nc3ccccc3)cc2OC[C@@H](C)N(C(C)=O)C[C@@H]1C,-2.3
CCCC#Cc1ccc2c(c1)O[C@H](CN(C)C(=O)c1ccccn1)[C@@H](C)CN([C@H](C)CO)S2(=O)=O,-128.0
COc1cccc(-c2ccc3c(c2)O[C@H](CN(C)C(C)=O)[C@@H](C)CN([C@H](C)CO)S3(=O)=O)c1,5.3
C[C@@H]1CN([C@H](C)CO)S(=O)(=O)c2ccc(C#Cc3ccncc3)cc2O[C@H]1CN(C)C(=O)C1CCCCC1,-32.5
CC(C)NC(=O)N(C)C[C@@H]1Oc2cc(C3=CCCCC3)ccc2S(=O)(=O)N([C@@H](C)CO)C[C@@H]1C,1.3
COc1cccc(C#Cc2ccc3c(c2)O[C@H](CN(C)C(=O)CN2CCOCC2)[C@@H](C)CN([C@@H](C)CO)S3(=O)=O)c1,-17.7
C[C@H]1CN([C@@H](C)CO)S(=O)(=O)c2ccc(C#CC(C)(C)O)cc2O[C@@H]1CN(C)C(=O)C1CCC1,-13.1
C=CCc1c(OC)ccc2ccc(=O)oc12,31.5*
COc1ccc(NC(=O)N(C)C[C@@H]2Oc3ccc(NC(=O)Nc4ccccc4)cc3CC(=O)N([C@@H](C)CO)C[C@H]2C)cc1,2.3
C[C@H]1CN([C@@H](C)CO)S(=O)(=O)c2ccc(C#Cc3ccccc3)cc2O[C@H]1CN(C)C(=O)Nc1ccc2c(c1)OCO2,-2.9
COc1ccccc1-c1ccc2c(c1)O[C@@H](CN(C)S(=O)(=O)c1ccc(C)cc1)[C@@H](C)CN([C@@H](C)CO)S2(=O)=O,-12.8
C[C@@H]1CN([C@@H](C)CO)S(=O)(=O)c2ccc(-c3ccc(F)cc3)cc2O[C@@H]1CN(C)C(=O)C1CCOCC1,11.2
CCCC#Cc1ccc2c(c1)O[C@H](CN(C)C(=O)c1cccnc1)[C@H](C)CN([C@H](C)CO)S2(=O)=O,11.3
C[C@H](CO)N1C[C@H](C)[C@H](CN(C)Cc2ccccc2C(=O)O)Oc2cc(-c3ccccc3)ccc2S1(=O)=O,-9.4
C[C@@H]1CN([C@H](C)CO)C(=O)c2cc(-c3ccc(F)cc3)cnc2O[C@H]1CN(C)Cc1ccc(C(=O)O)cc1,7.0
CCC(=O)N(C)C[C@@H]1Oc2ncc(C#Cc3cccnc3)cc2C(=O)N([C@H](C)CO)C[C@H]1C,5.4
C[C@H]1CN([C@@H](C)CO)C(=O)c2cc(-c3ccncc3)cnc2O[C@H]1CN(C)C(=O)c1ccccc1F,8.6
C/C=C/c1ccc2c(c1)O[C@H](CN(C)C(=O)c1cnccn1)[C@H](C)CN([C@@H](C)CO)S2(=O)=O,44.3*
C[C@H](CO)N1C[C@H](C)[C@H](CN(C)C(=O)NC2CCCC2)Oc2ncc(Br)cc2C1=O,-2.8
C[C@@H]1CN([C@@H](C)CO)S(=O)(=O)c2ccc(C3=CCCC3)cc2O[C@@H]1CN(C)C(=O)c1ccc(F)cc1,36.5*
C[C@H](O)C#Cc1ccc2c(c1)O[C@@H](CN(C)Cc1cccnc1)[C@H](C)CN([C@@H](C)CO)S2(=O)=O,6.8
C[C@@H]1CN([C@@H](C)CO)C(=O)c2cc(C#CC3(O)CCCC3)cnc2O[C@@H]1CN(C)S(=O)(=O)c1ccc(F)cc1,-3.5
COc1ccc(Cl)cc1S(=O)(=O)NCc1cccnc1,-120.0
COc1ccc(C#Cc2ccc3c(c2)O[C@H](CN(C)C(=O)CN2CCOCC2)[C@@H](C)CN([C@@H](C)CO)S3(=O)=O)cc1,42.8*
SMILES,miR122 inh
C[C@@H]1CN([C@H](C)CO)C(=O)c2cc(C#Cc3cccnc3)cnc2O[C@H]1CN(C)S(C)(=O)=O,-0.8
COc1cccc(C#Cc2cnc3c(c2)C(=O)N([C@H](C)CO)C[C@H](C)[C@@H](CN(C)C(=O)C2CCCCC2)O3)c1,-7.0
CCC(=O)Nc1ccc2c(c1)C(=O)N(C)C[C@H](OC)[C@H](C)CN(Cc1ccccc1OC)[C@@H](C)CO2,0.0
C[C@@H]1CN([C@@H](C)CO)C(=O)c2cc(C#C[C@@H](C)O)cnc2O[C@@H]1CN(C)C(=O)CN(C)C,4.8
C[C@@H]1CN([C@@H](C)CO)S(=O)(=O)c2ccc(-c3cncnc3)cc2O[C@H]1CN(C)C(=O)Cc1ccncc1,2.7
Cc1cccc(NC(=O)Nc2ccc3c(c2)C(=O)N(C)[C@@H]2CC[C@@H](CC(=O)NCc4ccccc4Cl)O[C@H]2CO3)c1,55.0*
COc1ccc(C(NC(C)=O)c2cc(Cl)c3cccnc3c2O)cc1 (stereo not drawn),71.5*
CCCC#Cc1ccc2c(c1)O[C@@H](CN(C)C(=O)c1cccnc1)[C@H](C)CN([C@@H](C)CO)S2(=O)=O,-18.3
CO[C@H]1CN(C)C(=O)c2ccc(NC(=O)Nc3cccc(F)c3)cc2OC[C@@H](C)N(C)C[C@H]1C,-1.6
COc1ccc(C#Cc2ccc3c(c2)O[C@@H](CN(C)C(=O)NC2CCCCC2)[C@@H](C)CN([C@H](C)CO)S3(=O)=O)cc1,-7.6
C[C@@H]1CN([C@@H](C)CO)C(=O)c2cc(C#Cc3ccccc3F)cnc2O[C@@H]1CN(C)S(=O)(=O)c1ccccc1,9.5
CCCC(=O)Nc1ccc2c(c1)C(=O)N(C)[C@@H]1CC[C@H](CC(=O)NCCN3CCCCC3)O[C@H]1CO2,50.0*
CC(C)CC#Cc1ccc2c(c1)O[C@H](CN(C)C(=O)c1ccccc1)[C@@H](C)CN([C@@H](C)CO)S2(=O)=O,-40.0

# Screens from PubChem.
